A selection: hits, their analogues and other compounds. The true share with any hit is near 5.1%.
TMEM16A act: TMEM16A chloride channel activators or potentiators, primary screen, cell-based, HTS; AID 623877, 2012; B-score at 10 µM; hit rate 0.3% among 340,000; HEK293 TMEM16A/YFP-H148Q/I152L, iodide quench fluorescence; hits give low values; Anoctamin-1 (Mus musculus), Q8BHY3;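 active means fluorescence-ratio B-score plate-corrected deviation score at least 3 library SD below zero, with starting fluorescence score within 5 deviations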;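 further: channel opened by trigger with iodide after compound preincubation; score built on the fluorescence ratio of max minus min over baseline; more negative score means more quench and so TMEM16A activation or potentiation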
ANO1 block: TMEM16A chloride channel inhibitors, primary screen, cell-based, HTS. HEK293 TMEM16A/YFP iodide influx fluorescence, ionomycin. Anoctamin-1 (Mus musculus), Q8BHY3. hit rate 1.2% among 310,000. normalized B-score (activity score, 25-100; higher = stronger inhibition) at 10 µM;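 active means ratio plate-corrected score three or more library SD toward inhibition, starting fluorescence score within five deviations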;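 further: score derived from kinetic fluorescence span divided by baseline fluorescence per well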
CRFBP-R2 agonist: agonists of CRF-BP/CRF-R2 complex, primary screen, cell-based, HEK293, calcium dye fluorescence, uHTS; CRF-binding protein / CRF receptor 2 complex (human); calcium dye fluorescence (FLIPR); percent of saturating CRF peptide response; activation, % at 13.2 µM; hit rate 0.46% among 350,000; AID 588473, 2011;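 active means activation of at least 50%, plus an integration ratio under a set limit after plate pattern correction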
CRFR2-BP antag: antagonists of CRF-BP/CRF-R2 complex, primary screen, cell-based, HEK293, calcium dye fluorescence, uHTS. CRF-induced calcium fluorescence. inhibition, % at 11.8 µM. hit rate 0.59% among 350,000;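 active means inhibition of the ligand-induced calcium signal above about 50% at the single tested concentration, limit read from the data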
MPTP inh: mitochondrial permeability transition pore inhibitors, primary screen, biochemical, isolated mouse mitochondria, absorbance | inhibition, % at 10 µM | Ca2+ swelling absorbance, 30 min | hit rate 1.4% among 360,000;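 active means inhibition of 50% or more, scaled per plate between neutral and stimulator controls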
NR3A LBD binder: binders of NR3A ligand-binding domain, primary screen, biophysical, differential scanning fluorimetry, uHTS | NR3A LBD differential scanning fluorimetry, Tm shift; 0% = protein alone, 100% = glycine-bound protein | Tm shift relative to glycine control, % at 25 µM | hit rate 2.5% among 340,000;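 active means melting temperature shift of at least 10% of the positive control shift, at one fixed dose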
TMEM16A reconf: TMEM16A chloride channel inhibitors, confirmation, cell-based, re-confirmation; HEK293 TMEM16A/YFP-H148Q, iodide quench fluorescence; ionomycin added to raise cell calcium; inhibition, % at 10 µM; hit rate 39% among 2,300; shares compounds with ANO1 block; AID 652189, 2013;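 active means mean duplicate percent inhibition, scaled so buffer wells are 0 and the reference blocker 100, over three buffer SD above buffer mean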
TMEM16A Ca cntr: calcium mobilization in TMEM16A/YFP HEK293 cells, confirmation, counter-screen for TMEM16A inhibitor project | calcium response (% of ionomycin), % at 10 µM | Fluo4 calcium mobilization | shares compounds with ANO1 block | AID 652231, 2013 | hit rate 2% among 2,300;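 active means duplicate-averaged calcium signal over 20% of the ionomycin maximum, relative to buffer baseline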;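 further: each well's signal is peak minus trough fluorescence divided by its pre-addition baseline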
YFP-HEK293 quench: iodide YFP quench changes in parental YFP-HEK293, counter-screen for TMEM16A inhibitor project, cell-based; shares compounds with ANO1 block; ionomycin; YFP ratio F(max-min)/F0 at 10 µM; 2,300 tested, under 10 active; AID 652233, 2013;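 active means yellow fluorescent protein signal ratio exceeding the buffer control mean by over 5 SD of those controls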;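 further: ratio is mean of duplicate wells from kinetic YFP trace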
ClC-1 inh: ClC-1 chloride channel inhibition, selectivity assay for TMEM16A inhibitor project, cell-based, voltage-dependent ClC-1. shares compounds with ANO1 block. CHO ClC-1-YFP, iodide influx fluorescence quench; iodide control reads 0, buffer control 100. ratio percent, % at 10 µM. 2,300 tested, under 10 active. AID 652236, 2013;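 active means duplicate-mean ratio percent above the mean of iodide-only control wells, which defines zero, plus 5 of their SD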;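 further: higher percent means stronger block of ClC-1 iodide influx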
Large screens that a line does not name were inactive (follow-up assays come after a bar, where shown); ! = not active in a repeat.

COc1cccc(-c2cc(C(F)(F)F)n3nc(C(=O)N4CCCCC4c4cccnc4)cc3n2)c1 (configuration not stated)	ANO1 block 25 | TMEM16A reconf inactive | TMEM16A Ca cntr inactive | YFP-HEK293 quench inactive | ClC-1 inh inactive
Cc1cc(/C=C(\C#N)c2nnc(N3CCOCC3)n2-c2ccccc2)c(C)n1-c1ccccc1	none (no result: TMEM16A act, CRFBP-R2 agonist, CRFR2-BP antag, MPTP inh, NR3A LBD binder)
CCOC(=O)C1C(=O)C=C(c2ccc(C)cc2)CC1c1ccccc1 (configuration not stated)	none
CCC(C(=O)OCC(=O)N(C)c1c(N)n(Cc2ccccc2)c(=O)[nH]c1=O)c1ccccc1 (configuration not stated)	none
CC(=O)c1ccc([N+](=O)[O-])c(CS(=O)(=O)c2ccccc2)c1	none
COc1cccc(C(=O)NC23CC4CC(CC(C4)C2)C3)c1	none
Cc1noc(C)c1S(=O)(=O)N(C)C[C@H]1Oc2ccc(NS(=O)(=O)c3ccccc3)cc2C(=O)N([C@H](C)CO)C[C@@H]1C	none (no result: ANO1 block)
CN(C(=O)c1cccc(NC(=O)Cc2cccc(NC(=O)C3CCN(C(=O)c4ccccc4)CC3)c2)c1)C1CCCC1	none (no result: TMEM16A act, ANO1 block)
O=C(Nc1cccc(NC(=O)c2ccco2)n1)c1ccco1	none
CC1CC(C)CN(c2ncnc3c2cnn3Cc2ccc(Cl)cc2)C1 (configuration not stated)	ANO1 block 25 | TMEM16A reconf inactive | TMEM16A Ca cntr inactive | YFP-HEK293 quench inactive | ClC-1 inh inactive
O=C1CC[C@@]23CCCN2C(=O)CCCC3C1 (some centres not stated)	none (no result: ANO1 block)
O=C(Cc1ccc(Br)cc1)N1CCN(C(=O)c2ccccc2)CC1	none (no result: ANO1 block)
CCN(CCCNC(=O)c1c(C)cc(=O)oc1C)c1ccccc1	ANO1 block 25 | TMEM16A reconf inactive | TMEM16A Ca cntr inactive | YFP-HEK293 quench inactive | ClC-1 inh inactive
CCN(CC)c1ccc(NC(=O)CCCCCN2C(=O)c3ccccc3C2=O)cc1	ANO1 block 25 | TMEM16A reconf inactive | TMEM16A Ca cntr inactive | YFP-HEK293 quench inactive | ClC-1 inh inactive
CCCC(=O)Nc1nc2ccc(OCC)cc2s1	none
Oc1ccccc1Cn1nnc2ccccc21	none
CN1/C(=C\C(=O)CN2C(=O)NC3(CCCCCC3)C2=O)C(C)(C)c2ccccc21	none | TMEM16A reconf inactive | TMEM16A Ca cntr inactive | YFP-HEK293 quench inactive | ClC-1 inh inactive
CCOC(=O)C(=O)N(CC)C1CCS(=O)(=O)C1 (configuration not stated)	ANO1 block 100 | TMEM16A reconf inactive | TMEM16A Ca cntr inactive | YFP-HEK293 quench inactive | ClC-1 inh inactive
COc1cc2nc(N3CCNCC3)nc(N)c2cc1OC	ANO1 block 100 | TMEM16A reconf inactive | TMEM16A Ca cntr inactive | YFP-HEK293 quench inactive | ClC-1 inh inactive
Fc1ccc(-c2cc(C(F)(F)C(F)F)[nH]n2)cc1	ANO1 block 100, CRFBP-R2 agonist 78, NR3A LBD binder 10 | TMEM16A reconf 54% | TMEM16A Ca cntr inactive | YFP-HEK293 quench inactive | ClC-1 inh inactive
c1ccc(N2CCN(c3nc4ccccc4n4nnnc34)CC2)cc1	none | TMEM16A reconf inactive | TMEM16A Ca cntr inactive | YFP-HEK293 quench inactive | ClC-1 inh inactive
COC(=O)c1ccc(NC(=O)CCN2CCCCC2)cc1	ANO1 block 25! | TMEM16A reconf inactive | TMEM16A Ca cntr inactive | YFP-HEK293 quench inactive | ClC-1 inh inactive
O=C(N/N=C/c1c[nH]c2ccccc12)C1CC1c1ccccc1 (configuration not stated)	ANO1 block 25, NR3A LBD binder 10 | TMEM16A reconf 46% | TMEM16A Ca cntr inactive | YFP-HEK293 quench inactive | ClC-1 inh inactive
Cc1cc(N2CCN(C(=O)c3[nH]c(C(F)(F)F)nc3-c3ccccc3)CC2)c2ccccc2n1	none (no result: TMEM16A act, ANO1 block, CRFBP-R2 agonist, CRFR2-BP antag, NR3A LBD binder)
Cc1ccc(CNC(=O)c2ccccc2NS(=O)(=O)c2ccc(Cl)nc2)cc1	ANO1 block 100 | TMEM16A reconf 18% | TMEM16A Ca cntr inactive | YFP-HEK293 quench inactive | ClC-1 inh inactive
O=[N+]([O-])c1ccc2c(c1)CO[C@@]21O[C@H](CCO)C[C@H](O)[C@H]1O	none (no result: TMEM16A act, ANO1 block, CRFBP-R2 agonist, CRFR2-BP antag, NR3A LBD binder)
COc1ccc(C2CC(c3ccccc3)=NN2S(=O)(=O)c2ccccc2)cc1 (configuration not stated)	none | TMEM16A reconf 55.0% | TMEM16A Ca cntr inactive | YFP-HEK293 quench inactive | ClC-1 inh inactive
CC(OC(=O)c1cccc(O)c1)C(=O)N(C)Cc1ccccc1 (configuration not stated)	none
O=C1C(Cl)=C(NCc2ccco2)C(=O)c2ccccc21	none (no result: ANO1 block)
CC(C)(Oc1ccc(Cl)cc1)C(=O)OCn1nnc2ccccc2c1=O	ANO1 block 100 | TMEM16A reconf inactive | TMEM16A Ca cntr 32.0% | YFP-HEK293 quench inactive | ClC-1 inh inactive
CC1CCCC(NC(=O)C2CCN(C(=O)Nc3ccccc3)CC2)C1C (configuration not stated)	none
Cc1ccc(S(=O)(=O)N2CCC(C(=O)OCc3ccccc3)CC2)cc1C	ANO1 block 25 | TMEM16A reconf inactive | TMEM16A Ca cntr inactive | YFP-HEK293 quench inactive | ClC-1 inh inactive
Cc1ccc(S(=O)(=O)NC(=O)C2(C)CCN2C(=O)CC2CCCCC2)nc1 (configuration not stated)	none (no result: TMEM16A act, ANO1 block, CRFBP-R2 agonist, CRFR2-BP antag, NR3A LBD binder)
O=C(Nc1ccc2nc(-c3ccccc3)[nH]c2c1)c1ccco1	none
O=C(Cc1coc2ccc3ccccc3c12)NCc1ccccc1	ANO1 block 100 | TMEM16A reconf inactive | TMEM16A Ca cntr inactive | YFP-HEK293 quench inactive | ClC-1 inh inactive
Cc1cc(C(=O)Cn2nnc(-c3ccc(Cl)cc3)n2)c(C)n1CC1CCCO1 (configuration not stated)	ANO1 block 25 | TMEM16A reconf 22.0% | TMEM16A Ca cntr inactive | YFP-HEK293 quench inactive | ClC-1 inh inactive

Screening data deposited in PubChem BioAssay by several laboratories.
